IDE exosite FP: exo-site inhibitors of human IDE, primary screen, biochemical, fluorescence anisotropy, probe displacement | Insulin-degrading enzyme (Homo sapiens), P14735 | purified IDE, FL-6b probe fluorescence polarization; active compounds read low | z-score at 20 µM | 17,000 compounds, 6.3% hits;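 active = z-score of -3 or lower, meaning strong loss of probe binding signal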;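 note: His-tagged human IDE residues 42-1019 made in E. coli with 30 nM FL-6b probe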
* marks the source's active call; other numbers are inactive results. The sample as a whole holds a higher share of hits than the screen did.

SMILES	IDE exosite FP
O=C(Cc1ccccn1)N1CCCCN2[C@@H](CO)[C@H](c3ccc(-c4ccc(F)cc4)cc3)[C@@H]2C1	2.5
COc1ccc(C#Cc2ccc([C@H]3[C@H]4CN(C(=O)Cc5ccncc5)CCCCN4[C@H]3CO)cc2)cc1	-3.5*
O=C(Cc1cccnc1)N1CCCCN2[C@H](CO)[C@@H](c3ccc(/C=C/c4ccccc4)cc3)[C@H]2C1	-9.4*
O=C(Cc1ccccn1)N1CCCCN2[C@H](C1)[C@@H](c1ccc(Br)cc1)[C@@H]2CO	-0.067
COCC#Cc1ccc([C@@H]2[C@@H](CO)N3CCCCN(C(=O)Cc4ccccn4)C[C@@H]23)cc1	-0.26
O=C(O)[C@H]1[C@H](CO)[C@H]2Cn3c(ccc(C4=CCCCC4)c3=O)[C@@H]1N2C(=O)Cc1ccccn1	1.1
O=C(Cc1ccccn1)N1CCCCN2[C@H](CO)[C@@H](c3ccc(C#Cc4ccccc4)cc3)[C@@H]2C1	-4.9*
O=C(Cc1ccccn1)N1CCCCN2[C@H](CO)[C@@H](c3ccc(-c4ccccc4)cc3)[C@@H]2C1	-2.4
O=C(Cc1cccnc1)N1CCCCN2[C@@H](CO)[C@@H](c3ccc(/C=C/c4ccccc4)cc3)[C@@H]2C1	-8.3*
O=C(Cc1ccccn1)N1CCCCN2[C@H](CO)[C@H](c3ccc(C#Cc4ccccc4)cc3)[C@@H]2C1	-5.2*
O=C(Cc1cccnc1)N1CCCCN2[C@H](CO)[C@@H](c3ccc(C#CC4CCCC4)cc3)[C@@H]2C1	3.2
N#Cc1cccc(-c2ccc([C@H]3[C@@H](CO)N4CCCCN(C(=O)Cc5ccncc5)C[C@@H]34)cc2)c1	1.2
N#Cc1cccc(-c2ccc([C@H]3[C@H]4CN(C(=O)Cc5ccncc5)CCCCN4[C@H]3CO)cc2)c1	1.3
COc1ccc(C#Cc2ccc([C@H]3[C@@H](CO)N4CCCCN(C(=O)Cc5ccncc5)C[C@@H]34)cc2)cc1	-4.8*
CC=Cc1ccc2n(c1=O)C[C@@H]1[C@@H](CO)[C@H](C(=O)OC)[C@H]2N1S(=O)(=O)c1ccccc1C (mixture of isomers)	-0.054
O=C(Cc1ccccn1)N1CCCCN2[C@@H](CO)[C@H](c3ccc(-c4ccccc4F)cc3)[C@@H]2C1	0.008
CCCNC(=O)N1[C@@H]2Cn3c(ccc(-c4ccccc4OC)c3=O)[C@H]1[C@@H](C(=O)OC)[C@@H]2CO	0.76
O=C(O)[C@@H]1[C@@H](CO)[C@@H]2Cn3c(ccc(-c4ccncc4)c3=O)[C@H]1N2S(=O)(=O)c1ccccc1F	0.56
O=C(Cc1ccccn1)N1CCCCN2[C@@H](CO)[C@H](c3ccc(Br)cc3)[C@@H]2C1	-0.37
O=C(Cc1cccnc1)N1CCCCN2[C@@H](CO)[C@@H](c3ccc(C#CC4CCCC4)cc3)[C@@H]2C1	0.5
OC[C@@H]1Nc2ccc(C#Cc3cccnc3)cc2[C@H]2NCC[C@@H]12	-0.33
O=C(Cc1cccnc1)N1CCCCN2[C@H](C1)[C@H](c1ccc(C#CC3(O)CCCC3)cc1)[C@@H]2CO	-0.69
O=C(Cc1ccccn1)N1CCCCN2[C@@H](CO)[C@H](c3ccc(C#Cc4ccccc4)cc3)[C@@H]2C1	-7.3*
O=C(Cc1ccccc1)N1CCCCN2[C@H](CO)[C@H](c3ccc(C#CC4(O)CCCC4)cc3)[C@H]2C1	4.6
O=C(Cc1ccccc1)N1CCCCN2[C@H](C1)[C@@H](c1ccc(C#Cc3ccccc3)cc1)[C@@H]2CO	-2.6
SMILES	IDE exosite FP
Cc1ccccc1-c1ccc([C@@H]2[C@H](CO)N3CCCCN(C(=O)Cc4ccccn4)C[C@@H]23)cc1	-16*
O=C(Cc1ccccn1)N1CCCCN2[C@H](CO)[C@@H](c3ccc(-c4ccccc4F)cc3)[C@H]2C1	-0.28
C/C=C/c1ccc([C@H]2[C@@H](CO)N3CCCCN(C(=O)Cc4cccnc4)C[C@H]23)cc1	-0.57
O=C(Cc1ccccn1)N1CCCCN2[C@@H](CO)[C@@H](c3ccc(Br)cc3)[C@@H]2C1	3.2
CCCC#Cc1ccc([C@@H]2[C@H]3CN(C(=O)Cc4ccccn4)CCCCN3[C@H]2CO)cc1	-1.7
COc1ccc(C#Cc2ccc([C@H]3[C@@H](CO)N4CCCCN(C(=O)Cc5ccncc5)C[C@H]34)cc2)cc1	0.97
O=C1CNC[C@@H]2[C@@H](c3ccc(Br)cc3)[C@H](CO)N12	1.4
O=C(Cc1ccncc1)N1CCCCN2[C@H](CO)[C@@H](c3ccc(C#CC4(O)CCCC4)cc3)[C@@H]2C1	0.2
O=C1CNC[C@H]2[C@H](c3ccc(Br)cc3)[C@@H](CO)N12	-0.15
C/C=C/c1ccc([C@H]2[C@@H](CO)N3CCCCN(C(=O)Cc4ccncc4)C[C@H]23)cc1	0.65
C/C=C/c1ccc([C@H]2[C@H]3CN(C(=O)Cc4cccnc4)CCCCN3[C@H]2CO)cc1	1.2
O=C(Cc1ccccn1)N1CCCCN2[C@H](CO)[C@@H](c3ccc(Br)cc3)[C@H]2C1	-0.92
O=C(Cc1ccccn1)N1CCCCN2[C@H](CO)[C@@H](c3ccc(-c4ccc(F)cc4)cc3)[C@@H]2C1	0.033
O=C(Cc1cccnc1)N1CCCCN2[C@H](C1)[C@@H](c1ccc(C#CC3CCCC3)cc1)[C@@H]2CO	4.7
